Sampled rows, rich in hits. Any-hit rate of the full collection: about 11%.
FBPA coupling cs: inhibits coupling enzyme system, counter-screen for aldolase hits; coupling enzyme system counterscreen, AmpLite Red fluorescence; activity change, negative = inhibition, % at 58.2 µM, hits read low; hit rate 0.67% among 290,000; AID 2472; in the data active = activity change below about -30%
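Counterscreen lacking aldolase: glyceraldehyde-3-phosphate coupling-enzyme reagent preincubated 10 min at RT with compound (at 57.5 uM final), then substrate/coupling system with AmpLite Red added; fluorescence read at 525/598 nm after 20 min RT.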
Tau fibril ThT: blocks human tau fibril formation measured by thioflavin T; P10636; recombinant tau K18 P301L, heparin-induced fibrillization, ThT fluorescence; Potency, µM (top dose mostly 57.4 µM), most hits filed as inhibitors; hit rate 2.1% among 270,000; also: nearly all actives have a fitted effect of over 55% in size
Target sequence (P10636 561-689 P618L limits assumed): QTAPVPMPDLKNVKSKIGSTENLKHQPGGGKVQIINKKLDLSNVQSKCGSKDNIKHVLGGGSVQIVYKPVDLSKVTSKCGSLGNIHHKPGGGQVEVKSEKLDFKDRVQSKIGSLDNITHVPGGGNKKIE
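In this qHTS, human K18 P301L tau is incubated with compound and heparin for 6 hr at 37 C, and Thioflavin T fluorescence then reports fibril load.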
Tau fluor cs: counter-screen for tau fibril formation inhibitors; AID 1463; tau K18 P301L (four-repeat tau fragment) Alexa594 fluorescence, heparin fibrillization; hit rate 0.93% among 280,000; Potency, µM (highest dose often 57.7 µM); also: nearly all actives have a fitted effect of over 55% in size
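Human K18 P301L tau (15 uM unlabeled plus 0.24 uM Alexa 594-labeled, final) in 100 mM sodium acetate pH 7 was mixed with compound and 20 uM heparin and incubated 6 hr at 37 C.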
G9a inh: blocks human histone lysine methyltransferase G9a. G9a H3K9 monomethylation, AlphaScreen, 2 h. Potency, µM (titrated, usually from 102 µM), hits mostly inhibitors. hit rate 8.8% among 350,000. AID 504332; also: nearly all actives have a fitted effect of over 75% in size
Target sequence (Q96KQ7 913-1193 limits assumed): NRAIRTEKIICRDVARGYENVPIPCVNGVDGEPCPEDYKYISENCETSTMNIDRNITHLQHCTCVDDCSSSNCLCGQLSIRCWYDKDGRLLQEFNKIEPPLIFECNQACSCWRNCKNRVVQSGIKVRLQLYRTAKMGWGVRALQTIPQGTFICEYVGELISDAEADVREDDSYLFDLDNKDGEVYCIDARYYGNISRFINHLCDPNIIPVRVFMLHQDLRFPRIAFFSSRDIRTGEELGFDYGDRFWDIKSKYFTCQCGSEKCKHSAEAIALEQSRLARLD
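G9a (20 nM) preincubated 15 min RT with compounds, then 500 nM biotinylated H3K9 peptide and 20 uM SAM added; 2 h RT reaction. Monomethyl-H3K9 product detected by AlphaScreen with anti-H3K9me1 antibody, streptavidin donor and anti-rabbit IgG acceptor beads.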
Tau fibril FP: blocks human tau fibril formation measured by polarization; P10636; K18 P301L tau heparin fibrillization, Alexa594 FP, 6 h; Potency, µM (series often up to 57.7 µM), actives largely listed as inhibitors; hit rate 0.39% among 280,000; also: nearly all actives have a fitted effect of over 55% in size
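K18 P301L tau (15 uM unlabeled/0.24 uM Alexa 594-labeled, final) + compound + heparin 20 uM final; 100 mM NaOAc pH 7; 6 hr 37 C; ThT 30 uM final added, 1 hr RT; FP ex 555/em 632 nm.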
Sfp inh: blocks B. subtilis Sfp PPTase activity; Potency, µM, hits mostly inhibitors; hit rate 3.5% among 310,000; Q9F4F7; Biochemical Sfp PPTase activity, qHTS;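 also: the enzyme is Sfp with the accession as filed and its product quenches rhodamine fluorescence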
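Step 1, compound plus 15 nM Sfp-PPTase, 15 min, room temperature. Step 2, add rhodamine-CoA (5 uM) and BHQ-2-YbbR (12.5 uM). Step 3, read 525/598 nm fluorescence at 0 and 30 min.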
Numbers stand for hits; - = inactive; ? = inconclusive; . = not tested or not shown; ! = not confirmed by another sample; [ ] = dose if it differs, or a comment. Unless noted, calls follow the shape of the dose curve; as a rule, active = well fitted curve in the direction sought with a large enough effect; inconclusive = small, poorly fitted or top-dose-only effect, or another doubt; inactive = no such curve, though single readings can be large; an effect the other way counts as inactive or inconclusive.

SMILES	FBPA coupling cs	Tau fibril ThT	Tau fluor cs	G9a inh	Tau fibril FP	Sfp inh
CC(C)N(Cc1nc(-c2ccc(Cl)cc2)no1)C(=O)c1ccco1	.	-	-	-	-	.
CCOc1ccc(OCC(O)CN2CCN(S(=O)(=O)c3cccc(C(F)(F)F)c3)CC2)cc1 (centres undefined)	-	.	.	?	.	-
Cc1ccc(NC(=S)NNC(=O)c2nn(C)cc2Cl)cc1	-	-	-	35µM	-	-
CC1(C)Cc2c(c(N3CCOCC3)nc3sc(C(N)=O)c(N)c23)CO1	-30	-	-	-[12.7 µM]	-	14µM
COc1cccc(NC(=O)CN(C)C(=O)c2ccc(-c3cccc(C(F)(F)F)c3)o2)c1	.	.	.	-	.	.
Cc1ccccc1C(=O)Nc1cccc(C(=O)OCc2cc(=O)n3ccsc3n2)c1	.	-	-	-	-	.
CCOc1ccc2c(c1)c(=O)c(C(=O)c1ccccc1)cn2Cc1ccccc1F	.	-	-	-	-	.
CN1CCCN(S(=O)(=O)c2ccccc2)CC1	-	.	.	-	.	-
CC(C)NCCCCOc1cccc(Br)c1	-	-	-	28.2µM	-	-
COc1ccc(C)cc1NC(=O)c1ccc2nc(Cc3ccccc3)oc2c1	.	?	-	-	-	.
Cc1cccc(N(CC(N)=O)C2SC(=O)N(Cc3cccc(C(=O)O)c3)C2=O)c1 (centres undefined)	.	-	-	-	-	.
CC(=O)Nc1nc2n(n1)C(c1ccc(F)cc1)C=C(c1ccc(Cl)cc1)N2 (centres undefined)	.	?	-	?	-	.
COCCCn1c(=O)c2ccccc2n(Cc2cccc(C)c2)c1=O	-	.	.	-	.	-
CC1(C)Cc2c(sc3c2c(=N)n(Cc2ccco2)c(=O)n3Cc2ccccc2)CO1	-	-	-	?	-	-
COCCn1c(C)cc(C(=O)CN2C(=O)NC3(CCCCCC3)C2=O)c1C	.	.	.	-[12.7 µM]	.	.
CC(C(=O)Nc1ccc(S(N)(=O)=O)cc1)N1CCc2ccccc21 (centres undefined)	-	-	-	79µM	-	-
CCOC(=O)c1n[nH]n2c1nc(=S)c1ccccc12	-	.	.	10µM	.	?
S=c1[nH]nc(CCc2ccccc2)n1-c1ccccc1	-	-	-	1.41µM	-	-
Cc1ccc(Cl)cc1N1CCN(CC(O)COC(C)C)CC1 (centres undefined)	-	.	-	.	-	-
CC(C)c1ccc(NC2CCCN(C(=O)c3ccc4nccnc4c3)C2)cc1 (centres undefined)	.	.	.	79.4µM	.	-
Cc1ccc(CNC(=O)C(C)n2c(=O)cc(-c3ccccc3)c3c(C)nn(C)c32)cc1 (centres undefined)	.	-	-	-	-	.
Cc1[nH]c2ccc(F)cc2c1CCN(Cc1cccnc1)C(=S)Nc1ccc(F)cc1	-	-	-	?	-	-
O=C(Oc1ccc(-n2cnnn2)cc1)c1ccccc1	-	-	-	.	-	-
COc1ccc(Nc2ccc([N+](=O)[O-])cc2[N+](=O)[O-])cc1	-	?	?	13µM	-	-
CCC(=O)NC(c1cccs1)c1cc([N+](=O)[O-])c2cccnc2c1O (centres undefined)	-	?	-	?	-	7.1µM
SMILES	FBPA coupling cs	Tau fibril ThT	Tau fluor cs	G9a inh	Tau fibril FP	Sfp inh
COc1ccc(-c2csc(NC(=S)NC(=O)c3ccco3)n2)cc1	-	-	-	?	?	?
COc1ccc2oc(-c3ccco3)cc(=O)c2c1	-	?	-	44.7µM	-	?
COCCn1c(SCc2nc3sc(C(=O)OC)c(C)c3c(=O)[nH]2)nc2ccccc21	-	?	-	?	-	-
NCCSC1CC(=O)N(c2ccc(Cl)c(Cl)c2)C1=O (centres undefined)	-	.	.	35µM	.	-
COc1ccc(Cl)cc1NS(=O)(=O)c1ccc(S(=O)(=O)N2CCCC2)cc1	-	-	-	8.9µM	-	-
CC(=O)NN1C(=O)/C(=C\c2ccccc2)SC1=S	.	-	-	-	-	-
COc1ccc2nc(NNC(=O)C3COc4ccccc4O3)sc2c1 (centres undefined)	-	?	?	?	-	79.4µM
CN(C)[C@H]1C(=O)C(C(=O)NCN2CCCC2)=C(O)[C@]2(O)C(=O)C3=C(O)c4c(O)cccc4[C@](C)(O)[C@H]3C[C@H]12	.	.	.	1.6µM	.	?
O=C(c1ccccc1)c1ccc(OCC(O)CNC2CCCc3ccccc32)cc1 (centres undefined)	-	-	-	10µM	-	-
COCCn1nnnc1C(c1cc2cc(C)ccc2[nH]c1=O)N1CCCCCC1 (centres undefined)	-	?	-	4.5µM	?	50µM
O=C(Nc1nnc(Cc2ccccc2)s1)C1CCN(C(=O)c2ccco2)CC1	-	.	.	10µM	.	50µM
O=C(Nc1cccnc1N1CCOCC1)c1cc2ccccc2oc1=O	-	-	-	-	-	-
COC(=O)Cc1c(C)c2c(OCc3nn[nH]n3)cc(C)cc2oc1=O	-	-	-	45µM	-	-
O=[N+]([O-])c1ccc(N2CCN(C(=S)NCc3ccc(Cl)cc3)CC2)cc1	-	?	?	-	?	-
Cc1cc(=O)n(Cc2ccc(F)cc2Cl)c2c1c(C)nn2C	.	-	-	-	-	.
COc1ccc(N2CCN(CCCNC(=O)Cn3c(=O)c4cccn4c4cccnc43)CC2)cc1	.	.	.	39.8µM	.	-
Cc1nn(-c2nnc(C)c(=O)[nH]2)c(C)c1SCC(=O)Nc1ccc(C(C)C)cc1	-	-	-	-	-	-
Cc1ccc(Cl)cc1NC(=O)C[n+]1ccc(Cc2ccc([N+](=O)[O-])cc2)cc1	-44	?	-	25µM	-	45µM
COc1ccc(CCN2C(=O)/C(=C\c3ccco3)SC2=S)cc1OC	-	?	?	45µM	-	18µM
COCCCNC(=S)NCCc1ccc(F)cc1	-	-	-	?	-	-
CN(C)c1ccc(-c2cncnc2Nc2ccc(F)cc2)cc1	-	.	.	-[0.501 µM]	.	?
COc1ccc2c(/C=C/c3cc[n+](C)cc3)c[nH]c2c1	-	.	.	50µM	.	-
c1ccc(-c2ccc3c(c2)c2c4n3CCN=C4CCC2)cc1	-	?	-	20µM	-	?
CCCCCCn1c(=O)[nH]c2c(c1=O)CCC2	-	-	-	-	-	-
CC(C)(C)NC(=O)NC(=O)COC(=O)CCC1CCCC1	-	-	-	-	-	-
CCOC(=O)c1cnc2c(cnn2CC)c1NN=C(C)C	-	?	-	29.9µM	-	44.7µM!
Cc1ccc(-c2ccc(NC(=O)C3C4C=CC(C4)C3C(=O)O)cc2)o1 (centres undefined)	-	?	-	15.8µM	-	2.24µM
CCCc1cc(=O)[nH]c(Nc2ccc(C(=O)O)cc2)n1	.	-	-	-	-	.
Cc1ccc(CNC(=O)c2cnc3c(-c4ccccc4)c(C)nn3c2C)o1	.	?	-	-	-	.

Screens: PubChem, National Center for Advancing Translational Sciences (NCATS)
